Reference: PubChem BioAssay AID2807 (Vanderbilt High Throughput Screening Facility, 2010)
Potency and affinity values are given separately. Values without a mark were called inactive. The rule behind the calls is not given here.

Biological target: Metabotropic glutamate receptor 4 (Homo sapiens) (UniProt Q14833)
Assay: PubChem AID 2807
Conditions: CHO hmGluR4/Gqi5 calcium mobilization, PAM potentiation; series mostly up to 30 µM; potentiation (% max glutamate): at the top concentration

Sequence of Metabotropic glutamate receptor 4 (Homo sapiens) (Q14833 whole entry, looked up): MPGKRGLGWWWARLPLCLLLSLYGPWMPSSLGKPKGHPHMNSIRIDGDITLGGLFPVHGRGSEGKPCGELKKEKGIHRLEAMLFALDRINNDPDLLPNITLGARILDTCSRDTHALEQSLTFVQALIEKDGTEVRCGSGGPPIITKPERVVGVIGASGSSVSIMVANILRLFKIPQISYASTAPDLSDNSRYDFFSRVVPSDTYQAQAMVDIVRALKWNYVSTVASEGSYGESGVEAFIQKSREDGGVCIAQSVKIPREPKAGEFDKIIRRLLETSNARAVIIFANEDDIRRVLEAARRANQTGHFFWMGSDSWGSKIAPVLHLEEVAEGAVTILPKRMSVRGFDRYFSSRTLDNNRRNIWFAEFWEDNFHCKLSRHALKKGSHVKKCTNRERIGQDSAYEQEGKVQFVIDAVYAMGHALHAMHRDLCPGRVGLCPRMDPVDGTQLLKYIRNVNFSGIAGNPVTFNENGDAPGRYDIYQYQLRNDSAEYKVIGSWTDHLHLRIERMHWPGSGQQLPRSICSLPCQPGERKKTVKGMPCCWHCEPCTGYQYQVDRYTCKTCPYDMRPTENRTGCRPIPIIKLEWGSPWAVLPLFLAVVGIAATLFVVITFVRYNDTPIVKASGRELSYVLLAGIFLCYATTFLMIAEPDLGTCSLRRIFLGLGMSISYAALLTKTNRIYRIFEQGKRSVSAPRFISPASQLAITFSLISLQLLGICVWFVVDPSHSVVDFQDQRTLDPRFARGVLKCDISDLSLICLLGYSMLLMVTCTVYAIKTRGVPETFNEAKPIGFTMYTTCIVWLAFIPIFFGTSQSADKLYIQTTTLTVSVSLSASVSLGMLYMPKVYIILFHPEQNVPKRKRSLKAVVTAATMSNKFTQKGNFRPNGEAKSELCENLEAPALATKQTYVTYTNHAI

SMILES	potentiation (% max glutamate)
Cn1cccc1C(=O)Nc1ccc(Cl)c(Cl)c1	23.5%
O=C(Nc1ccc(Cl)c(Cl)c1)C1CCCCC1	28.3%
O=C(Nc1ccc(Cl)c(Cl)c1)c1cnccn1	15.3%
O=C(Nc1ccc(Cl)c(Cl)c1)c1cc2ccccc2o1	22.2%
O=C(Nc1ccc(Cl)c(Cl)c1)c1ccccc1	29.1%
O=C(Nc1ccc(Cl)c(Cl)c1)c1ccc(-c2ccccc2)o1	18%
